Measurements taken from PubChem BioAssay (NCI).
Where “and” joins values, the source holds several entries; their conditions need not be identical. Equal entries are not always repeated. About 83,000 compounds went through this panel and 20% of them were active in at least one assay; those are over-represented in the sample as a whole.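 Step 1: grow cells in 96-well plates. Step 2: add test compound at a single concentration. Step 3: incubate 48 h. Step 4: record percent growth.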 Unmarked numbers belong to inactive results. Calls of active or inactive are those of the source. Rule for the calls: active = growth percent below 10; inactive = the rest.

system: MALME-3M melanoma; experiment: NCI-60 one-dose screen, 48 h (100 = growth as untreated, 0 = no growth, -100 = all killed); details: 10 µM unless noted

Compound	growth
Cc1ccc2c(n1)C(=O)C(Cl)=C(Nc1ccc(C#N)cc1)C2=O	27%
CC(C)(O)c1cncc(-c2ccc3ncc(C#N)c(N4CCc5cc(F)c(Cl)cc54)c3c2)c1	-12.8% (active)
O=c1c2ccccc2cc2n1CCN=C2c1ccccc1	102%
O=C(CN1CCN(c2cc(=O)[nH]c3ccc(F)cc23)CC1)N(c1ccccc1)c1ccccc1	100%
CCc1cc(OC(=O)N2CCC(N3CCCCC3)CC2)ccc1Nc1cc(-c2ccc(-n3cccn3)cc2)[nH]n1	-6.02% (active)
CCCC/C(=C\c1ccc(O)c(O)c1)C(=O)NC(Cc1ccccc1)C(=O)C(=O)NCCc1ccc(OC)cc1 (stereo not drawn)	101%
CN(C)c1ccc(-c2cc(-c3c[nH]c4ccccc34)nc(N)c2C#N)cc1	64.4%
COc1cc(C(=O)c2cc(C(C)=O)c3ccc(C)cn23)cc(OC)c1OC	43.9%
CCOC(=O)c1ccccc1NC1=C(Cl)C(=O)c2nc(C)ccc2C1=O	107%
CN(C)S(=O)(=O)c1ccc(-c2nc(C(Cl)Cl)nc3cc(-c4ccccc4)nn23)cc1	15.3%
CN1CCN(c2ccc(Nc3nc(NCCCNS(=O)(=O)c4ccc(Cl)cc4)c4sccc4n3)cc2)CC1	-88.4% (active)
O=C1[C@@H]2Cc3c([nH]c4ccccc34)[C@H](c3ccc(Cl)cc3)N2C(=O)CN1C1CCN(Cc2ccccc2)CC1	74.5%
CN1CCN(CCNc2nc(-c3cccc(NS(=O)(=O)c4cccc5c(N(C)C)cccc45)c3)cs2)CC1	44%
C#C[C@]1(O)CC[C@H]2[C@@H]3CC=C4c5sc(Nc6ncccc6C)nc5CC[C@]4(C)[C@H]3CC[C@@]21C	-19% (active)
CC(=O)N(O)CCCCCNC(=O)CCC(=O)N(O)CCCCCNC(=O)CCC(=O)N(O)CCCCCN(CCCCCCCCCC[P+](c1ccccc1)(c1ccccc1)c1ccccc1)CCCCCCCCCC[P+](c1ccccc1)(c1ccccc1)c1ccccc1	-17.4% (active)
O=C1Nc2ccccc2/C1=N\c1nnc(-c2ccccc2)o1	89.7%
CCCCCCCCCC(=O)NC(C)(C)C(=O)N1CCC[C@H]1C(=O)N[C@@H](CC(C)C)C(=O)N[C@@](C)(CC)C(=O)N[C@@H](CCC(N)=O)C(=O)N[C@H](CCC(N)=O)C(=O)NC(C)(C)C(=O)NC(C)(C)C(=O)N[C@@H](CCC(N)=O)C(=O)N[C@H](CC(C)C)C(=O)N[C@H](CO)CC(C)C	-91.4% (active) and -84.4% (active)

Compound	growth
Fc1cccc(Cl)c1/C=N/Nc1nc(N/N=C/c2c(F)cccc2Cl)nc(N2CCCCC2)n1	-4.19% (active)
Cc1ccc(/C(N)=N/C(N)=N/c2nc3ccccc3s2)cc1	110%
CCc1cc2c(cc1Cl)nc1c(=O)[nH]c(=O)nc-1n2CCOCC(C)(C)C	-9.68% (active)
Cc1csc(/N=C(N)/N=C(\N)c2cccc(Br)c2)n1	97.7%
Brc1cccc(-c2cc(-c3cnc4c(c3)OCCO4)n[nH]2)c1	37%
CN(C)CC(=O)Nc1nc(-c2cccc(NS(=O)(=O)c3cccc4c(N(C)C)cccc34)c2)cs1	85.2%
O=C(/C=C/c1cc(Cl)ccc1Cl)Nc1ncc(Cc2ccc(Cl)cc2)s1	49%
Nc1ncc(-c2ccc3ncnc(NCc4ccccc4)c3c2)cn1	38%
Cc1ccc(-c2cc3nc(C(Cl)Cl)nc(-c4ccc(S(=O)(=O)N(C)C)cc4)n3n2)cc1	100%
CCN(CC)CCOc1ccc(C(=C(c2ccccc2)C2CCCC2)c2ccc(OCCN(CC)CC)cc2)cc1	-0.396% (active)
COC(=O)c1cccc(NC2=C(Cl)C(=O)c3nc(C)ccc3C2=O)c1	87.5%
COc1cc(/C=N\NC(=O)c2ccc3nc(-c4ccc(Br)cc4)[nH]c3c2)cc(OC)c1OC	23.4%
NC1=NC2(CCCC2)N(c2ccc(S(=O)(=O)Nc3nccs3)cc2)C(N)=N1	101%
N#C/C(=N\Nc1ccc(F)cc1)C(=O)Nc1cc(-c2ccccc2)nn1-c1ccccc1	-17% (active)
Cc1ccc(S(=O)(=O)c2nc(-c3ccc(F)cc3)oc2S(C)(=O)=O)cc1	-45.6% (active)
CC(O)c1cccc(/C(N)=N/C(N)=N/c2nc3ccccc3s2)c1 (stereo not drawn)	97%
